Our source for the inhibition values is PubChem BioAssay AID1220 (Sanford-Burnham Center for Chemical Genomics, 2008).

In all, about 190,000 compounds went through this assay and about 1,300 (0.68%) were called active. Only a selection was taken, and actives are over-represented in it overall. Unmarked numbers belong to inactive results. No stated cut-off is given here; in the data, active means inhibition above about 50%; inactive means the rest.

The assay deals with Mannose-6-phosphate isomerase (Homo sapiens) (UniProt P34949). As to the kind of experiment: human PMI inhibitors, high substrate, primary screen, biochemical, fluorescence intensity, high mannose 6-phosphate (AID 1220). Particulars: recombinant PMI enzyme, coupled fluorescence intensity; at 20 µM; active compounds read high.
Sequence of Mannose-6-phosphate isomerase (Homo sapiens) (P34949 whole entry, looked up): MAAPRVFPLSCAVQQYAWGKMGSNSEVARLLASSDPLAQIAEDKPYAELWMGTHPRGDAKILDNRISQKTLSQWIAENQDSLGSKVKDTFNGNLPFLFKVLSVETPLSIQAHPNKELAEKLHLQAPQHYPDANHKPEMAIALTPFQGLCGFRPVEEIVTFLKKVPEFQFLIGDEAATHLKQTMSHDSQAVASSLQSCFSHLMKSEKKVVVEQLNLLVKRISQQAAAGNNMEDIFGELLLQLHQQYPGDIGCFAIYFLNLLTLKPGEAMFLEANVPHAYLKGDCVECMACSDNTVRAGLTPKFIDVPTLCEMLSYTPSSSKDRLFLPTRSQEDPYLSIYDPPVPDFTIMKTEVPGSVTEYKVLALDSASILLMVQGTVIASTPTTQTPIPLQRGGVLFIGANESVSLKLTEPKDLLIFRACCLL
Turning to `COc1ccc(CN2CCN(S(=O)(=O)c3ccc(NC(C)=O)cc3)CC2)cc1OC`, the inhibition is -2.1%.

Turning to `O=C(O)CSc1nnc(-c2ccncc2)n1CCc1ccccc1`, the inhibition is -5.1%.

On to `Cc1nnc(N/N=C/c2ccco2)n1N`, for which the inhibition is 56.6% (active).

In the case of `CCc1c(C(=O)Nc2ccc(OC)c(Cl)c2)[nH]c(C)c1C(C)=O`, the inhibition was -0.2%.

`CC(=O)NC(c1cccs1)c1cc([N+](=O)[O-])c2cccnc2c1O` (centres undefined): the inhibition was 43.2%.

Turning to `CCCN1Cc2cccc(C(=O)N3CCN(c4ccccc4)CC3)c2C1=O`, the inhibition was 1%.

Take `COc1ccccc1NC(=O)c1ccc(-c2ccccc2[N+](=O)[O-])o1`: the inhibition is 52.9% (active).

`NNC(=O)COc1ccccc1[N+](=O)[O-]`: the inhibition was 4.8%.

On to `CC1CC(N(C(=O)c2ccco2)c2ccccc2)c2ccccc2N1` (centres undefined), for which the inhibition was 17.9%.

For `Oc1c(Br)cc2oc3c(c2c1CNCc1ccccc1)CCCC3`, the inhibition was 2.3%.

On to `Cc1ccn2c(-c3csc(NCc4ccco4)n3)c(C)nc2c1`, for which the inhibition was 48.7%.

For `CCCCNC(=S)Nc1cccc2cnccc12`, the inhibition was 3.6%.

Turning to `Cc1noc(C)c1C(=O)N1CCN(Cc2ccc3c(c2)OCO3)CC1`, the inhibition is 6.8%.

In the case of `CCCN1C(=O)C(O)(C/C(C)=N/O)c2ccccc21` (centres undefined), the inhibition is 3.5%.

As to `COc1ccc(Cn2c(SCc3ccc(C)cc3)nc3cc(OC)c(OC)cc3c2=N)cc1Cl`, the inhibition was 1.9%.

Consider `COc1ccc2c(c1)c1ncn(Cc3ccco3)c(=O)c1n2C`, for which the inhibition is 0.7%.

Take `O=C(O)c1cccc(NS(=O)(=O)c2ccc3nnn(O)c3c2)c1`: the inhibition is 11.9%.

For `Cc1ccc(C(=O)NC(=S)Nc2cccc(NC(=O)c3ccccc3)c2)cc1[N+](=O)[O-]`, the inhibition is 0.9%.

For the compound `CCCCCn1c(N)c(C#N)c2nc3ccccc3nc21`, the inhibition is 42.7%.

Take `Oc1ccccc1C1=NCCNC(C(F)(F)F)=C1`: the inhibition was -3.4%.

On to `O=C1COc2ccc(C(=O)COC(=O)Cc3ccccc3F)cc2N1`, for which the inhibition is -2.3%.

As to `CCN(C(=O)CN1CCN(c2ccc(OC)cc2)CC1)c1c(N)n(Cc2ccccc2)c(=O)[nH]c1=O`, the inhibition is 2.4%.

For the compound `O=C(O)/C(=C\c1ccccc1Cl)c1ccc(S(=O)(=O)N2CCCCC2)s1`, the inhibition is -23%.

In the case of `CC1(c2ccccc2Cl)NC(=O)N(CC(=O)NCc2ccco2)C1=O` (centres undefined), the inhibition is -3%.

For `N#CC1=C(N)Oc2cc3ccccc3cc2C1c1cccs1` (centres undefined), the inhibition was 7.9%.

As for `CCC(C)C(=O)Nc1ccc(OC)cc1OC` (centres undefined), the inhibition is 5.6%.

Consider `COc1c2ccoc2c(OC[C@@H](O)C(C)(C)OC)c2oc(=O)ccc12`, for which the inhibition was 9.3%.

`CCOC(=O)c1ccc(S(=O)(=O)Nc2ccc3cn[nH]c3c2)cc1`: the inhibition is 24.1%.

On to `CCCC1(C)NC(=O)c2ccccc2O1` (centres undefined), for which the inhibition is 7.5%.

On to `O=C1CC(c2ccc(F)cc2)CC2=C1C=Nc1ccccc1N2` (centres undefined), for which the inhibition is -4.8%.

In the case of `COc1ccc(NC(=O)Nc2cc(NC(=O)Nc3ccc(OC)cc3)c(C)nc2C)cc1`, the inhibition is -8.6%.

On to `CC1Cc2ccccc2N1c1ncnc2c1nnn2Cc1ccccc1Cl` (centres undefined), for which the inhibition is -1.3%.

Regarding `CCOC(=O)c1cc(-c2ccc(C)cc2)n(CCC(=O)NCCN(C)C)c1C`, the inhibition was 5.6%.

Consider `CCn1c2ccccc2c2cc(NC(=O)C(=O)N3CCOCC3)ccc21`, for which the inhibition was 50.2% (active).

As to `Cc1ccc2c(c1)c1c(n2CC(O)CNC(C)(C)C)CCCC1` (centres undefined), the inhibition is 27.9%.

With `COC(=O)CC1C(=O)NCCN1Cc1cn(-c2ccc(C)cc2)nc1-c1cccc(C)c1` (centres undefined), the inhibition was 52.9% (active).

Consider `Cc1nc2ccc(NC(=S)N3CCC(C)CC3)cc2nc1C`, for which the inhibition was 55.4% (active).

For `Cc1cc2ccccn2c1C(=O)c1ccc(Cl)c([N+](=O)[O-])c1`, the inhibition is 3.4%.

Turning to `COP(=O)(OC)c1nc(-c2ccccc2)oc1N1CCOCC1`, the inhibition is -10.4%.

Consider `O=C1C2C3C=CC(C3)C2C(=O)N1c1ccccc1OS(=O)(=O)c1ccccc1` (centres undefined), for which the inhibition was -5%.

On to `CCOc1cc(CNCc2ccncc2)cc(Br)c1OCc1ccc(F)cc1`, for which the inhibition was 5.1%.

`O=C(Nc1cccc2ccccc12)N1CCN(c2ccccc2)CC1`: the inhibition was 15.4%.

In the case of `CCCOC(=O)c1cc(NC(=O)/C=C/c2ccccc2)ccc1O`, the inhibition was 14.7%.

Turning to `Cc1onc(-c2c(Cl)cccc2Cl)c1C(=O)NCCCN1CCOCC1`, the inhibition was -0.3%.

With `Cc1cc(C)nc(NS(=O)(=O)c2ccc(NC(=O)CN3C(=O)C4CC=CCC4C3=O)cc2)n1` (centres undefined), the inhibition is -7.4%.

For `COC(=O)c1c(C)nsc1NC(=O)Oc1ccccc1`, the inhibition is 50.4% (active).

Consider `Cc1ccc(-n2c(C)c3c(C)nnc(C)c3c2C)cc1N`, for which the inhibition is 44.2%.

Regarding `Cc1cc(C)c(C(=O)COc2cccnc2[N+](=O)[O-])cc1C`, the inhibition is 24.3%.

For `COC1=C(Nc2ccccc2)C(=O)c2ccccc2C1=O`, the inhibition is 4.1%.

In the case of `Clc1cccc(Cl)c1CNc1ccc(N2CCCC2)cc1`, the inhibition was 84.4% (active).

For the compound `O=C(NC1=C(Nc2ccc(F)cc2)C(=O)c2ccccc2C1=O)c1ccc(Cl)cc1`, the inhibition was 55.3% (active).

`NC(=S)N/N=C\c1c2ccccc2cc2ccccc12`: the inhibition was -132%.

On to `Cc1ccc2cccc(OCC(=O)c3cc(C)n(Cc4ccco4)c3C)c2n1`, for which the inhibition is 20.9%.

As for `COCCNC(=O)CN(C(=O)Cn1nnc2ccccc21)c1ccc(F)c(Cl)c1`, the inhibition was -5.3%.

Take `CCN1C=CC2=C(C#N)C(N)C(C#N)(C#N)C(c3ccccc3C(F)(F)F)C2C1` (centres undefined): the inhibition is 5.1%.

As for `CCOC(=O)c1nn(-c2ccc(F)cc2)c(C)c1C(C)=O`, the inhibition was -0.1%.

`O=C(CN1N=C(c2ccccc2)CCC1=O)NCc1cccs1`: the inhibition is 6.5%.

For `O=[N+]([O-])c1cccnc1N1CCCCC1`, the inhibition was 10.7%.

On to `CC1(C)Cc2ccccc2C2=C(C(=O)N3CCCCCC3)C(=O)C(=O)N21`, for which the inhibition was 60.5% (active).

With `COc1ccccc1CNC(=O)c1c(N)n(CCCN2CCOCC2)c2nc3ccccc3nc12`, the inhibition was 52.5% (active).

Turning to `Cn1c(/C(C#N)=C/c2cccc(O)c2)nc2ccccc21`, the inhibition was 6.4%.

`N#Cc1ccc(OCC(=O)NCC2(N3CCCCC3)CCCCC2)cc1`: the inhibition was -10.6%.

Take `Nc1cc(OCC(F)(F)F)cc([N+](=O)[O-])c1`: the inhibition was -2.2%.

For the compound `CN1CCN(CC(O)(c2ccc(Cl)cc2)c2ccc(Cl)cc2)CC1`, the inhibition was 55.4% (active).
